Here are results for one sequence from paper PMC7862700, “An all-to-all approach to the identification of sequence-specific readers for epigenetic DNA modifications on cytosine”.

Common to all, as to experiment: DAPPL (digital affinity profiling via proximity ligation, sequencing); 10 mM Tris-HCl pH 7.5, 50 mM NaCl, 1 mM DTT, 4% glycerol, room temperature, 30 min; GST-TFs on glutathione beads, 16-mer random dsDNA library, 0.1% formaldehyde crosslink after washing; high values mean tight binding
Test [1] has as its target T1, FEV (Homo sapiens, UniProt Q99581 1-238).
T1 sequence: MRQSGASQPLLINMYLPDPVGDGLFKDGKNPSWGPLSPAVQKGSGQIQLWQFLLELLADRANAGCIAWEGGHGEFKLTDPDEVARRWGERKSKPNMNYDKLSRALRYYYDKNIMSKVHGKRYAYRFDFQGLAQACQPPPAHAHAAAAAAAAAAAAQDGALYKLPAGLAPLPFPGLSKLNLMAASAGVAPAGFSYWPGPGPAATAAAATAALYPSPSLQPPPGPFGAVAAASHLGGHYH
Particulars: protein: recombinant; tags: N-terminal GST; dsDNA, one strand shown. In short, it runs like this:
(§1)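 Human transcription factors were made in yeast as GST fusions, captured on glutathione beads and barcoded with DNA. With a tag-only sample included, the pool was incubated with 200 nmole of a random double-stranded 16-mer DNA library in Tris/NaCl/DTT/glycerol buffer at room temperature for 30 min, then crosslinked with 0.1% formaldehyde after washing, ligated by proximity, amplified and sequenced. For binding signal, each hexamer's read frequency for a factor is divided by its frequency for the tag-only sample.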

Test [2] concerns the target ETV5 (Homo sapiens, UniProt P41161 1-510). The settings on record: protein: recombinant; tags: N-terminal GST; dsDNA, one strand shown. In short, it runs like this:
as §1

Test [3] deals with HSF1 (Homo sapiens, UniProt Q00613 1-529). The settings on record: protein: recombinant; tags: N-terminal GST; chain copies: 3; dsDNA, one strand shown. In short, it runs like this: as §1
Chain of HSF1 (Q00613 whole entry): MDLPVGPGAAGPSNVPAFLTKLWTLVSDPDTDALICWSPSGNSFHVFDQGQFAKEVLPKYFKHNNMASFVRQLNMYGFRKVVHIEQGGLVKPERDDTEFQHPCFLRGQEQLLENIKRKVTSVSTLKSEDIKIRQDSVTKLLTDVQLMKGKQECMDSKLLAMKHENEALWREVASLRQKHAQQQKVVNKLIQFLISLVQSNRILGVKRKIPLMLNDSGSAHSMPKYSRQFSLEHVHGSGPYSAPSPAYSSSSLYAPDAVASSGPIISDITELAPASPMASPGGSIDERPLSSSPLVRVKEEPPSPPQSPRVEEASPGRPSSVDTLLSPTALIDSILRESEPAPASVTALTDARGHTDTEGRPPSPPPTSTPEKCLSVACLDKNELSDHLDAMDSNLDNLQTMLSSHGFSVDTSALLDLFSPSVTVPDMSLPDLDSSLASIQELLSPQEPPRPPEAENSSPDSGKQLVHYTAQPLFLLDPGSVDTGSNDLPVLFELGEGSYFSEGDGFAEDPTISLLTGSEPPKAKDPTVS
For test [4], the target named is T2, SPIC (Homo sapiens, UniProt Q8N5J4 1-248).
T2 sequence: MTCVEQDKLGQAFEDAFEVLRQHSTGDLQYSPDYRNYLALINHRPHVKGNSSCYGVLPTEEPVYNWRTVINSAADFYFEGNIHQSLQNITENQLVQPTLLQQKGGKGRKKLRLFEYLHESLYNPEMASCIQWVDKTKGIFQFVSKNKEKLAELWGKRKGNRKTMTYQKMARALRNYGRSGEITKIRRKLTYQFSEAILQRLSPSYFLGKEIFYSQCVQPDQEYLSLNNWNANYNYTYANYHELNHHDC
Particulars: protein: recombinant; tags: N-terminal GST; dsDNA, one strand shown. In short, it runs like this: as §1

Test [5] concerns the target ELF4 (Homo sapiens, UniProt Q99607 1-663). Particulars: protein: recombinant; tags: N-terminal GST; dsDNA, one strand shown. In short, it runs like this: as §1
Test [6] deals with T3, ELK4 (Homo sapiens, UniProt P28324-2 1-405).
T3 sequence: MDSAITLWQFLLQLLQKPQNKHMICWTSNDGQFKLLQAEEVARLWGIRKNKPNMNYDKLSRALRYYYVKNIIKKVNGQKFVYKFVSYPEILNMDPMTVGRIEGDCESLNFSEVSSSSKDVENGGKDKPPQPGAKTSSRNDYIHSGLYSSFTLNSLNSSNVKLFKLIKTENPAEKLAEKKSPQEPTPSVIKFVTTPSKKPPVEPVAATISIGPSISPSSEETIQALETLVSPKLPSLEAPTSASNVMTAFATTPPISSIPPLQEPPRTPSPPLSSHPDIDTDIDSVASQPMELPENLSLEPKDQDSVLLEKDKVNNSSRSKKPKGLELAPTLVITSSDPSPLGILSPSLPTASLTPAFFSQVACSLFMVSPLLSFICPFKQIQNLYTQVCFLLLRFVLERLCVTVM
The settings on record: protein: recombinant; tags: N-terminal GST; dsDNA, one strand shown. In short, it runs like this: as §1

Test [7] has as its target T4, ETV2 (Homo sapiens, UniProt O00321 1-342).
T4 sequence: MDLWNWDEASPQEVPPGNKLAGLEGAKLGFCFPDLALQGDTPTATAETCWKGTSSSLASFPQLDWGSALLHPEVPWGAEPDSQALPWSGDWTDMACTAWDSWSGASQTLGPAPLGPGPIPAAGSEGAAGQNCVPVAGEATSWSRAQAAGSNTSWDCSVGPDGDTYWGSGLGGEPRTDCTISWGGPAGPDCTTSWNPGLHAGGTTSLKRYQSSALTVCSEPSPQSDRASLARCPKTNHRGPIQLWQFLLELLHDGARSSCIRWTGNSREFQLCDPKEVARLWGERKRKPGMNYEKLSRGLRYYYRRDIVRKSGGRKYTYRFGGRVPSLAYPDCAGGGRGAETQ
Particulars: protein: recombinant; tags: N-terminal GST; dsDNA, one strand shown. In short, it runs like this: as §1

In test [8] the target is T5, ELF3 (Homo sapiens, UniProt P78545 1-371).
T5 sequence: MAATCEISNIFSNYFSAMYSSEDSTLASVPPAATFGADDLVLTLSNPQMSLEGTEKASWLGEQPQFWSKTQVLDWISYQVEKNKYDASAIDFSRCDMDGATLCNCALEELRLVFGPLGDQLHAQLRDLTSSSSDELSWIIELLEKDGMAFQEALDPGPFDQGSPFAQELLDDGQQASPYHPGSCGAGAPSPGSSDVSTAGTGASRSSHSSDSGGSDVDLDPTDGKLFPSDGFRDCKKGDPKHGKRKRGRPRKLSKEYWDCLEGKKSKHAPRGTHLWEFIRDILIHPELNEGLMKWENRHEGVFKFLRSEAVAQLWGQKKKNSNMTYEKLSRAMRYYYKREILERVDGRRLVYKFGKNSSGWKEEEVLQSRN
Particulars: protein: recombinant; tags: N-terminal GST; dsDNA, one strand shown. In short, it runs like this:
as §1

Test [9] concerns the target CRX (Homo sapiens, UniProt O43186 1-299). The settings on record: protein: recombinant; tags: N-terminal GST; dsDNA, one strand shown. In short, it runs like this: as §1
The target of test [10] is ETV1 (Homo sapiens, UniProt P50549 1-477). Particulars: protein: recombinant; tags: N-terminal GST; dsDNA, one strand shown. In short, it runs like this: as §1
Chain of ETV1 (P50549 whole entry): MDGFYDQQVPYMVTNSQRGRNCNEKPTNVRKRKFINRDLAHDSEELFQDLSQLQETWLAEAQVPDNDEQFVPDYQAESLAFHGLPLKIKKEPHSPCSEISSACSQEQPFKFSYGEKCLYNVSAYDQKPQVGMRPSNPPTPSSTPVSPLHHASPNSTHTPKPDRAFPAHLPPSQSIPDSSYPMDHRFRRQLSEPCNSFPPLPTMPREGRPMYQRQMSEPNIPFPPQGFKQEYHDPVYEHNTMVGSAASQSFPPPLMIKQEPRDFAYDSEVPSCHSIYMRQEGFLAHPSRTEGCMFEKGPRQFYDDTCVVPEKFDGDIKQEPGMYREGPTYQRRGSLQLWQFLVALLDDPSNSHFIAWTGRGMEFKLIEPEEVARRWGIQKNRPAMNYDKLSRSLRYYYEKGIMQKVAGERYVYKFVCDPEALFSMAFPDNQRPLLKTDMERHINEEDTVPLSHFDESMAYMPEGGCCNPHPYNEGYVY
In test [11] the target is T6, ERF (Homo sapiens, UniProt P50548 1-548).
T6 sequence: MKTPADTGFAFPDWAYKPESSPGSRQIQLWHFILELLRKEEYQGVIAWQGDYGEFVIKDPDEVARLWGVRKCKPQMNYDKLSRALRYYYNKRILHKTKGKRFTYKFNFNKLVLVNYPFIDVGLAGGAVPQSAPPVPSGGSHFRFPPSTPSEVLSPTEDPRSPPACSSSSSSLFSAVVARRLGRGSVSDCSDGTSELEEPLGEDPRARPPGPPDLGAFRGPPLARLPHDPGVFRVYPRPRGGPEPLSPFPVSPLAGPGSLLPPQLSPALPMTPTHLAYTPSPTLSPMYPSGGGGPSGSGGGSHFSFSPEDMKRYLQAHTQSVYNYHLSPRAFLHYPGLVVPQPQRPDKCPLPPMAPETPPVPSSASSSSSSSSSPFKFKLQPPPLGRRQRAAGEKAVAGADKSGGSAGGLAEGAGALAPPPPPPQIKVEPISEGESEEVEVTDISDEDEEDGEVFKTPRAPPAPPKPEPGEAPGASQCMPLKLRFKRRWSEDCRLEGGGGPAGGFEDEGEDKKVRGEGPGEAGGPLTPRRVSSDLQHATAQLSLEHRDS
Particulars: protein: recombinant; tags: N-terminal GST; dsDNA, one strand shown. In short, it runs like this: as §1

For test [12], the target named is T7, ETV3L (Homo sapiens, UniProt Q6ZN32 1-361).
T7 sequence: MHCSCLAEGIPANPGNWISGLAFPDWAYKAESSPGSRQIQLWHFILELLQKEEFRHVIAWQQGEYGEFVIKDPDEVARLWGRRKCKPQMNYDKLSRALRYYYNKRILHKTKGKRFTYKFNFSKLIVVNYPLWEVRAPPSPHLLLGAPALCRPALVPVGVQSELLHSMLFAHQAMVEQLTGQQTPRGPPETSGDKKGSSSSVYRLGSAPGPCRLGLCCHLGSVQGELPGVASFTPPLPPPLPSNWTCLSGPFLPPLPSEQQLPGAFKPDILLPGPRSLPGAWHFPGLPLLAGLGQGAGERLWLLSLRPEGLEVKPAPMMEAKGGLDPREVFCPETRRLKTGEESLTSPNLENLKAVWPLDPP
Particulars: protein: recombinant; tags: N-terminal GST; dsDNA, one strand shown. In short, it runs like this:
as §1

Test [13] concerns the target T8, ETS2 (Homo sapiens, UniProt P15036 1-469).
T8 sequence: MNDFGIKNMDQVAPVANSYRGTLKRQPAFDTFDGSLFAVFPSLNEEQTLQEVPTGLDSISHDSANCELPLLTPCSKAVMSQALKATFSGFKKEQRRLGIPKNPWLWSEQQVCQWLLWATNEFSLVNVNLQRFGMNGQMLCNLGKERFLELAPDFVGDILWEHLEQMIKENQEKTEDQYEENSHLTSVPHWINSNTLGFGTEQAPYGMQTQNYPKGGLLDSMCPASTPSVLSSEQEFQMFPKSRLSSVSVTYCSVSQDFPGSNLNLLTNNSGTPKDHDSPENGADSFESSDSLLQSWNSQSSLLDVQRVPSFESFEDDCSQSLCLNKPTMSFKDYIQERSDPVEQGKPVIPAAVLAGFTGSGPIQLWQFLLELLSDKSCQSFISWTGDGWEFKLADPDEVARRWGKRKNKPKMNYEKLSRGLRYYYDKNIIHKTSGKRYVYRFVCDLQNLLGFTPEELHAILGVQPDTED
The settings on record: protein: recombinant; tags: N-terminal GST; dsDNA, one strand shown. In short, it runs like this: as §1

The target of test [14] is T9, SPDEF (Homo sapiens, UniProt O95238 1-335).
T9 sequence: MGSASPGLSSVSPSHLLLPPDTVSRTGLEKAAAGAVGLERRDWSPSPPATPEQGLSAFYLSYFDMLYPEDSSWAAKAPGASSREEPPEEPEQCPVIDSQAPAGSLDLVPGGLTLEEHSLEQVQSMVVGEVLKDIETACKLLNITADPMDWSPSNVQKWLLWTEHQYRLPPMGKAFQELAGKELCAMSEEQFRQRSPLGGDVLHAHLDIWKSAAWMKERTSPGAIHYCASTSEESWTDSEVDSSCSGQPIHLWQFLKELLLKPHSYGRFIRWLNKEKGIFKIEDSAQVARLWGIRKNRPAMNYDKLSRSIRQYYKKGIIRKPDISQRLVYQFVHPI
Particulars: protein: recombinant; tags: N-terminal GST; dsDNA, one strand shown. In short, it runs like this:
as §1

In test [15] the target is T10, ETV7 (Homo sapiens, UniProt Q9Y603 1-341).
T10 sequence: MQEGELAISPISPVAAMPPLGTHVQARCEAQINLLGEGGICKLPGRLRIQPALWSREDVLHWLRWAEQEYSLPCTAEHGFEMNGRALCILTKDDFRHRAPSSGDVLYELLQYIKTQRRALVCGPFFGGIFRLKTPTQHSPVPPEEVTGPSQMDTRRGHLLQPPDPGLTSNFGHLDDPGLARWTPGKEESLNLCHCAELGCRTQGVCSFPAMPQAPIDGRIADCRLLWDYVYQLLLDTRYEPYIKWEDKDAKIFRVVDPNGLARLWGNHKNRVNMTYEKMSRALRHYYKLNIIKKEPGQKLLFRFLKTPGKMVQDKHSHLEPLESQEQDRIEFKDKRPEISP
The settings on record: protein: recombinant; tags: N-terminal GST; dsDNA, one strand shown. In short, it runs like this: as §1

The target of test [16] is T11, ELF5 (Homo sapiens, UniProt Q9UKW6-2 1-255).
T11 sequence: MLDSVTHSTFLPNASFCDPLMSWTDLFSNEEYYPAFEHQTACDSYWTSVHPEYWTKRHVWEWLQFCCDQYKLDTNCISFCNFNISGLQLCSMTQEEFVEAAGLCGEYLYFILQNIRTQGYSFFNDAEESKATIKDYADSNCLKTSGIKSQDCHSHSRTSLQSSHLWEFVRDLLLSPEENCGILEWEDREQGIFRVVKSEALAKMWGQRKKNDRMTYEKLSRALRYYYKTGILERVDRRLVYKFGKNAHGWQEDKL
Particulars: protein: recombinant; tags: N-terminal GST; dsDNA, one strand shown. In short, it runs like this:
as §1

In test [17] the target is T12, ETV3 (Homo sapiens, UniProt P41162-2 1-143).
T12 sequence: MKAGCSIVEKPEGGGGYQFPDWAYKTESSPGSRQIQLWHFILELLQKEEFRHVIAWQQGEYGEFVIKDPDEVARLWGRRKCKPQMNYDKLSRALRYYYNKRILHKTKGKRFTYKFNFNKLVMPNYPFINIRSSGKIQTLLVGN
The settings on record: protein: recombinant; tags: N-terminal GST; dsDNA, one strand shown. In short, it runs like this: as §1

The target in test [18] is ETV6 (Homo sapiens, UniProt P41212 1-452). The settings on record: protein: recombinant; tags: N-terminal GST; dsDNA, one strand shown. In short, it runs like this: as §1
Chain of ETV6 (P41212 whole entry): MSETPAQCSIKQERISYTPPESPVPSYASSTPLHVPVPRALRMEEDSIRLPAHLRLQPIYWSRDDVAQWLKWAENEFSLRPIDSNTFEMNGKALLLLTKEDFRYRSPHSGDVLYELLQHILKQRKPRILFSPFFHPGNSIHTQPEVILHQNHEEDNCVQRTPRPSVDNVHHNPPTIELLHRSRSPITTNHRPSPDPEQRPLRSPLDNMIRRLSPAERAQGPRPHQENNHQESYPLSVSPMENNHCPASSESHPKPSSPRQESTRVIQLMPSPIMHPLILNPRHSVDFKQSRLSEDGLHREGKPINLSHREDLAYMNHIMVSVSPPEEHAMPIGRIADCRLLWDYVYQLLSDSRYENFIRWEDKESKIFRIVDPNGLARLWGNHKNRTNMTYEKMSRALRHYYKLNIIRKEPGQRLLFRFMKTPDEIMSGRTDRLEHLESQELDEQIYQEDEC

Chain of ETV5 (P41161 whole entry): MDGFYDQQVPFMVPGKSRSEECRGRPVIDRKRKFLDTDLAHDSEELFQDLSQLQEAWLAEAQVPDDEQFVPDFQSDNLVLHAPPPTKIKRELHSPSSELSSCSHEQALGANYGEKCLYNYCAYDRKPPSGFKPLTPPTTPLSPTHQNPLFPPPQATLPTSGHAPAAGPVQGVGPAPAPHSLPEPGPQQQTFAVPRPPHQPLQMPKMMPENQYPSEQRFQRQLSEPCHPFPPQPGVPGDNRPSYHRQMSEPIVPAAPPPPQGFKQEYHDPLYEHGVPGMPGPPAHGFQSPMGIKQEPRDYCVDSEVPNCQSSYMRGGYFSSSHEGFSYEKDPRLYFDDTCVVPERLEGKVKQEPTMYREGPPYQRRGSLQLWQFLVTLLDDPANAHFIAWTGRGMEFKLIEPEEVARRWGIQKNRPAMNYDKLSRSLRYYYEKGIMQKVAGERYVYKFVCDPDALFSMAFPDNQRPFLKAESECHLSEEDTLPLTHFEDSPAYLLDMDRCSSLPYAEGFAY
Chain of ELF4 (Q99607 whole entry): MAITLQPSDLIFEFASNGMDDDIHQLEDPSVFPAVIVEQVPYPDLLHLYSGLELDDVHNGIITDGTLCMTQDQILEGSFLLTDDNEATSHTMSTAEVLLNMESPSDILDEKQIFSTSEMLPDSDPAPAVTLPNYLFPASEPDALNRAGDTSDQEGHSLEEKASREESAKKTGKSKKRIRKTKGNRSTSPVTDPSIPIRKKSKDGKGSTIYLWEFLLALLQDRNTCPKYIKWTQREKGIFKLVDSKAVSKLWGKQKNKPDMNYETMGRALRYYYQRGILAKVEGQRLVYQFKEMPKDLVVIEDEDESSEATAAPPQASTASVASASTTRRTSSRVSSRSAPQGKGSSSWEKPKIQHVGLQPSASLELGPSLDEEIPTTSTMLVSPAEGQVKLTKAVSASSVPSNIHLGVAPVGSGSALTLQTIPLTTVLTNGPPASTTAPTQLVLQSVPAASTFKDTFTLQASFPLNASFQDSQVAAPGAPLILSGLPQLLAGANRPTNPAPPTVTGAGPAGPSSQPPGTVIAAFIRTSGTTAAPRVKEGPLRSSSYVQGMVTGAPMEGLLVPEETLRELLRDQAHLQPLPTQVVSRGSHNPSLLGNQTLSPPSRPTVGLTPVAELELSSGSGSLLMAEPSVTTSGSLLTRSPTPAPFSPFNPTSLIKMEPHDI
Chain of CRX (O43186 whole entry): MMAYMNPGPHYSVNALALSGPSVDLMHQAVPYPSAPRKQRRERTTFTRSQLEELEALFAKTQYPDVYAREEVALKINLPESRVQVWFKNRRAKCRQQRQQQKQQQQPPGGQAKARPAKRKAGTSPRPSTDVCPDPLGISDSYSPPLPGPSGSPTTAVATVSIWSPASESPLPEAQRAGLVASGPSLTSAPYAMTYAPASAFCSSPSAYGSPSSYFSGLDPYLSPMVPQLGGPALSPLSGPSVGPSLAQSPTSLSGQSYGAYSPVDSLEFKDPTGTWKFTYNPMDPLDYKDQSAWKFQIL

In the case of AATGGT, the binding signal in test [1] is 1.27 fold enrichment (6-mer frequency, TF over GST control); in test [2], 1.46 fold enrichment (6-mer frequency, TF over GST control); in [3] it was 1.05 fold enrichment (6-mer frequency, TF over GST control); in [4], 1.35 fold enrichment (6-mer frequency, TF over GST control); in test [5] it was 1.43 fold enrichment (6-mer frequency, TF over GST control); in [6], 1.38 fold enrichment (6-mer frequency, TF over GST control). Moreover, the binding signal in test [7] is 1.32 fold enrichment (6-mer frequency, TF over GST control); in test [8] it was 1.25 fold enrichment (6-mer frequency, TF over GST control); in test [9], 1.1 fold enrichment (6-mer frequency, TF over GST control); in test [10] it was 1.43 fold enrichment (6-mer frequency, TF over GST control); in [11], 1.38 fold enrichment (6-mer frequency, TF over GST control); in test [12], 1.33 fold enrichment (6-mer frequency, TF over GST control). For the same sequence, the binding signal in test [13] was 1.33 fold enrichment (6-mer frequency, TF over GST control); in [14], 1.27 fold enrichment (6-mer frequency, TF over GST control); in test [15] it was 1.41 fold enrichment (6-mer frequency, TF over GST control); in test [16] it was 1.43 fold enrichment (6-mer frequency, TF over GST control); in test [17] it was 1.4 fold enrichment (6-mer frequency, TF over GST control); in test [18], 1.39 fold enrichment (6-mer frequency, TF over GST control).
